Experimental data from PubChem BioAssay AID2283131 (EPA ToxCast).
Inconclusive results are not listed. Active and inactive are the calls of the source. Rule for the calls: active = hit-call score of the fitted dose curve at least 0.9, where 1 is the maximum; inconclusive = response in the unintended direction; inactive = score below 0.9.

Molecular target: human Bruton's Tyrosine Kinase (BTK), BTK (gene 695) (UniProt Q06187)
Experiment: NVS_ENZ_hBTK: NovaScreen (NVS) Enzymatic Assay for human Bruton's Tyrosine Kinase (BTK)
Method: NVS_ENZ_hBTK is a biochemical, single-readout assay that uses extracted gene-proteins in a cell-free assay. Measurements were taken 1 hour after chemical dosing in a 96-well plate.NVS_ENZ_hBTK is one of one assay component(s) measured or calculated from the NVS_ENZ_hBTK assay. It is designed to make measurements of enzyme activity, a form of enzyme reporter, as detected with fluorescence intensity signals by Fluorescence and electrophoretic mobility shift technology.Data from the assay component NVS_ENZ_hBTK was analyzed into 1 assay endpoint. This assay endpoint, NVS_ENZ_hBTK, was analyzed in the positive analysis fitting direction relative to DMSO as the negative control and baseline of activity. Using a type of enzyme reporter, loss-of-signal activity can be used to understand changes in the enzymatic activity as they relate to the gene BTK. Furthermore, this assay endpoint can be referred to as a primary readout, because this assay has produced multiple assay endpoints where this one serves a enzymatic activity function. To generalize the intended target to other relatable targets, this assay endpoint is annotated to the kinase intended target family, where the subfamily is non-receptor tyrosine kinase. […]

human Bruton's Tyrosine Kinase (BTK), BTK (gene 695), sequence (Q06187 whole entry, looked up): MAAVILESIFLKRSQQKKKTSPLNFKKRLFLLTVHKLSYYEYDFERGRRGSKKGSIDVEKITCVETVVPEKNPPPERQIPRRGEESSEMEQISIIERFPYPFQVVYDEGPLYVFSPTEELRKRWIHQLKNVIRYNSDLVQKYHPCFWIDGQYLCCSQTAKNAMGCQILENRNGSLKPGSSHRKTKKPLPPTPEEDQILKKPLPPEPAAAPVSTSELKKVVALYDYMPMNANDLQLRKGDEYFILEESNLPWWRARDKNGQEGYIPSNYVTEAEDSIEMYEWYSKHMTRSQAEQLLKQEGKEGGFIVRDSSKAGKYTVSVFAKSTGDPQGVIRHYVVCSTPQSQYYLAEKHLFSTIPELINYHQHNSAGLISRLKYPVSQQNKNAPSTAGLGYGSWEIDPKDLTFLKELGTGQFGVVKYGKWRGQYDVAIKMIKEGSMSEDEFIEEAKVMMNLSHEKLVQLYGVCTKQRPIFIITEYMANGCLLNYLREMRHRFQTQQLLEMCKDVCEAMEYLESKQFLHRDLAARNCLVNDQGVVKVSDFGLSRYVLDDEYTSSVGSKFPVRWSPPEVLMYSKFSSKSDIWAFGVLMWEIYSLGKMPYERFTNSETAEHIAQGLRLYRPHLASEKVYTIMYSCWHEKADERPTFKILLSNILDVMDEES

| SMILES | outcome | AC50 |
| --- | --- | --- |
| COCCO | inactive | – |
| S=C([S-])NCCNC(=S)[S-].[Mn+2] | – | 45.5 µM (active) |
